Source: PubChem BioAssay (NCATS)
Results filed as inconclusive are left out. Active and inactive are the calls of the source. Calls come from the whole dose curve; as a rule, active = well fitted cell-killing curve with a large enough effect; inconclusive = small, poorly fitted or top-dose-only effect, or effect the other way; inactive = flat fitted curve, though single readings scatter.

Columns and labels:
Experiment in all cases: Primary qHTS to identify gynecologic anti-cancer compounds using libraries of approved drugs and bioactive compounds (AID 1345084); note: nearly all actives have a fitted effect of over 55% in size
C33A = conditions: Gynecologic cancer cell panel viability, ATPlite luminescence, 48 h; series mostly up to 57.5 µM
Outline: (§1)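 ATP-based viability (ATPlite), 1,000 cells/well, 16 h pre-incubation, 48 h compound at 37 C, 5% CO2, 15 min RT before read.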

CAOV3 = conditions: Gynecologic cancer cell panel viability, ATPlite luminescence, 48 h; series mostly up to 57.5 µM
Outline: as §1

CASKI = conditions: Gynecologic cancer cell panel viability, ATPlite luminescence, 48 h; series mostly up to 57.5 µM
Outline: as §1

Es-2 = conditions: Gynecologic cancer cell panel viability, ATPlite luminescence, 48 h; series mostly up to 57.5 µM
Outline: as §1

HeLa = conditions: Gynecologic cancer cell panel viability, ATPlite luminescence, 48 h; series mostly up to 57.5 µM
Outline: as §1

Hek293T = conditions: Gynecologic cancer cell panel viability, ATPlite luminescence, 48 h, control line for the selectivity index; series mostly up to 57.5 µM
Outline: as §1

JEG-3 = conditions: Gynecologic cancer cell panel viability, ATPlite luminescence, 48 h; series mostly up to 57.5 µM
Outline: as §1

OV90 = conditions: Gynecologic cancer cell panel viability, ATPlite luminescence, 48 h; series mostly up to 57.5 µM
Outline: as §1

PA-1 = conditions: Gynecologic cancer cell panel viability, ATPlite luminescence, 48 h; series mostly up to 57.5 µM
Outline: as §1

SKOV3 = conditions: Gynecologic cancer cell panel viability, ATPlite luminescence, 48 h; series mostly up to 57.5 µM
Outline: as §1

Tov-21-G = conditions: Gynecologic cancer cell panel viability, ATPlite luminescence, 48 h; series mostly up to 57.5 µM
Outline: as §1

Tov112D = conditions: Gynecologic cancer cell panel viability, ATPlite luminescence, 48 h; series mostly up to 57.5 µM
Outline: as §1
% is set by controls: 0 for no effect and ±100 for the full control effect.

COc1cc(C)c(C(=O)Oc2cc(C)c(C(=O)Oc3cc(C)c(C(=O)NC(C)C(=O)O)c(O)c3)c(O[C@@H]3O[C@H](CO)[C@@H](O)[C@H](O)[C@H]3OC(C)=O)c2)c(OC)c1 (stereo not given in full)
inactive: Potency (C33A) | Potency (CAOV3) | Potency (CASKI) | Potency (Es-2) | Potency (HeLa) | Potency (Hek293T) | Potency (JEG-3) | Potency (OV90) | Potency (PA-1) | Potency (SKOV3) | Potency (Tov-21-G) | Potency (Tov112D)

CC(=O)c1cc2c(cc1O)OC(C)(C)C=C2
inactive: Potency (C33A) | Potency (CAOV3) | Potency (CASKI) | Potency (Es-2) | Potency (HeLa) | Potency (Hek293T) | Potency (JEG-3) | Potency (OV90) | Potency (PA-1) | Potency (SKOV3) | Potency (Tov-21-G) | Potency (Tov112D)

Nc1ncnc2c1ncn2CCNCCCCCO
inactive: Potency (C33A) | Potency (CAOV3) | Potency (CASKI) | Potency (Es-2) | Potency (HeLa) | Potency (Hek293T) | Potency (JEG-3) | Potency (OV90) | Potency (PA-1) | Potency (SKOV3) | Potency (Tov-21-G) | Potency (Tov112D)

CC(C(O)/C=C/C(C)(C)O)C1CCC2(C)C3C(=O)C=C4C(CCC(O)C4(C)C)C3(C)CCC12C (stereo not given)
inactive: Potency (C33A) | Potency (CAOV3) | Potency (CASKI) | Potency (Es-2) | Potency (HeLa) | Potency (Hek293T) | Potency (JEG-3) | Potency (OV90) | Potency (PA-1) | Potency (SKOV3) | Potency (Tov-21-G) | Potency (Tov112D)

CNS(=O)(=O)CC1CCC(N(C)c2ncnc3[nH]ccc23)CC1 (stereo not given)
inactive: Potency (C33A) | Potency (CAOV3) | Potency (CASKI) | Potency (Es-2) | Potency (HeLa) | Potency (Hek293T) | Potency (JEG-3) | Potency (OV90) | Potency (PA-1) | Potency (SKOV3) | Potency (Tov-21-G) | Potency (Tov112D)

C=C1CC[C@@H]2[C@@](C)(CO[C@@H]3O[C@H](CO)C(O)[C@H](O)C3O)[C@H](O)CC[C@@]2(C)[C@@H]1CC/C(C)=C/CO (stereo not given in full)
inactive: activity change, negative = cytotoxicity (C33A) -18.4% [at 11.6 µM] | activity change, negative = cytotoxicity (CAOV3) 1.16% [at 11.6 µM] | activity change, negative = cytotoxicity (CASKI) -5.44% [at 11.6 µM] | activity change, negative = cytotoxicity (Es-2) 9.56% [at 11.6 µM] | activity change, negative = cytotoxicity (HeLa) -3.99% [at 11.6 µM] | activity change, negative = cytotoxicity (Hek293T) 2% [at 11.6 µM] | activity change, negative = cytotoxicity (JEG-3) 2.39% [at 11.6 µM] | activity change, negative = cytotoxicity (OV90) 6% [at 11.6 µM] | activity change, negative = cytotoxicity (PA-1) 7% [at 11.6 µM] | activity change, negative = cytotoxicity (SKOV3) -9.26% [at 11.6 µM] | activity change, negative = cytotoxicity (Tov-21-G) 4.35% [at 11.6 µM] | activity change, negative = cytotoxicity (Tov112D) 4.42% [at 11.6 µM]

COc1cc2occc2c(O[C@@H]2O[C@H](CO)[C@@H](O)[C@H](O)[C@H]2O)c1CCC(=O)O
inactive: Potency (C33A) | Potency (CAOV3) | Potency (CASKI) | Potency (Es-2) | Potency (HeLa) | Potency (Hek293T) | Potency (JEG-3) | Potency (OV90) | Potency (PA-1) | Potency (SKOV3) | Potency (Tov-21-G) | Potency (Tov112D)

CC1OC(OC2C(C)OC(OC3C(OC(=O)C45CCC(C)(C)CC4C4=CCC6C7(C)CCC(OC8OC(C(=O)O)C(O)C(O)C8OC8OC(CO)C(O)C(OC9OC(C)C(O)C(O)C9O)C8O)C(C)(CO)C7CCC6(C)C4(C)CC5)OC(CO)C(O)C3O)C(O)C2O)C(O)C(O)C1O (stereo not given)
inactive: activity change, negative = cytotoxicity (C33A) 1.01% [at 6.55 µM] | activity change, negative = cytotoxicity (CAOV3) 6.9% [at 6.55 µM] | activity change, negative = cytotoxicity (CASKI) 16.9% [at 6.55 µM] | activity change, negative = cytotoxicity (Es-2) 0.662% [at 6.55 µM] | activity change, negative = cytotoxicity (HeLa) 5.48% [at 6.55 µM] | activity change, negative = cytotoxicity (Hek293T) -2.51% [at 6.55 µM] | activity change, negative = cytotoxicity (JEG-3) 4.23% [at 6.55 µM] | activity change, negative = cytotoxicity (OV90) 11.5% [at 6.55 µM] | activity change, negative = cytotoxicity (PA-1) 0.842% [at 6.55 µM] | activity change, negative = cytotoxicity (SKOV3) 0% [at 6.55 µM] | activity change, negative = cytotoxicity (Tov-21-G) 2.91% [at 6.55 µM] | activity change, negative = cytotoxicity (Tov112D) 13.7% [at 6.55 µM]

Cc1csc(NC(=O)c2ccc(COc3cccc(Cl)c3)o2)n1
inactive: Potency (C33A) | Potency (CAOV3) | Potency (CASKI) | Potency (Es-2) | Potency (HeLa) | Potency (Hek293T) | Potency (JEG-3) | Potency (OV90) | Potency (PA-1) | Potency (SKOV3) | Potency (Tov-21-G) | Potency (Tov112D)

Cc1nc2sc(C(=O)NCc3ccncc3)c(N)c2c(C)c1Cl
inactive: Potency (C33A) | Potency (CAOV3) | Potency (CASKI) | Potency (Es-2) | Potency (HeLa) | Potency (Hek293T) | Potency (JEG-3) | Potency (OV90) | Potency (PA-1) | Potency (SKOV3) | Potency (Tov-21-G) | Potency (Tov112D)

CC(C)C[C@H](CC(=O)NO)C(=O)N[C@H](C(=O)N[C@@H](C)C(=O)NCCN)C(C)(C)C
inactive: activity change, negative = cytotoxicity (C33A) 18.9% [at 11.6 µM] | activity change, negative = cytotoxicity (CAOV3) 17.3% [at 11.6 µM] | activity change, negative = cytotoxicity (CASKI) 5.02% [at 11.6 µM] | activity change, negative = cytotoxicity (Es-2) 10.1% [at 11.6 µM] | activity change, negative = cytotoxicity (HeLa) 11.1% [at 11.6 µM] | activity change, negative = cytotoxicity (Hek293T) 15.9% [at 11.6 µM] | activity change, negative = cytotoxicity (JEG-3) 0.977% [at 11.6 µM] | activity change, negative = cytotoxicity (OV90) 19.6% [at 11.6 µM] | activity change, negative = cytotoxicity (PA-1) 8.02% [at 11.6 µM] | activity change, negative = cytotoxicity (SKOV3) 0% [at 11.6 µM] | activity change, negative = cytotoxicity (Tov-21-G) 7.8% [at 11.6 µM] | activity change, negative = cytotoxicity (Tov112D) -2.79% [at 11.6 µM]

O=C(O)c1ccc(OC2OC(CO)C(O)C(O)C2O)cc1 (stereo not given)
inactive: Potency (C33A) | Potency (CAOV3) | Potency (CASKI) | Potency (Es-2) | Potency (HeLa) | Potency (Hek293T) | Potency (JEG-3) | Potency (OV90) | Potency (PA-1) | Potency (SKOV3) | Potency (Tov-21-G) | Potency (Tov112D)

CC(C)O[C@@H]1O[C@H](CO)[C@@H](O)[C@H](O)[C@H]1O
inactive: Potency (C33A) | Potency (CAOV3) | Potency (CASKI) | Potency (Es-2) | Potency (HeLa) | Potency (Hek293T) | Potency (JEG-3) | Potency (OV90) | Potency (PA-1) | Potency (SKOV3) | Potency (Tov-21-G) | Potency (Tov112D)

C[C@H]1O[C@@H](O[C@H]2CC[C@@]3(C)C(CC[C@]4(C)C3CC=C3C5CC(C)(C)CC[C@]5(C(=O)O)CC[C@]34C(=O)O)C2(C)C)[C@H](O)[C@@H](O)[C@@H]1O (stereo not given in full)
inactive: Potency (C33A) | Potency (CAOV3) | Potency (CASKI) | Potency (Es-2) | Potency (HeLa) | Potency (Hek293T) | Potency (JEG-3) | Potency (OV90) | Potency (PA-1) | Potency (SKOV3) | Potency (Tov-21-G) | Potency (Tov112D)

O=C(CN1C(=O)C2(CCCC2)NCC1c1cc(F)cc(F)c1)Nc1ccc2c(c1)CC1(C2)C(=O)Nc2ncccc21 (stereo not given)
inactive: Potency (C33A) | Potency (CAOV3) | Potency (CASKI) | Potency (Es-2) | Potency (HeLa) | Potency (Hek293T) | Potency (JEG-3) | Potency (OV90) | Potency (PA-1) | Potency (SKOV3) | Potency (Tov-21-G) | Potency (Tov112D)
